In the library only some 7.1% were active in any assay of this set; here they are far more common.
IL-1B inflam inh = blocks inflammasome-driven IL-1 beta release; AID 743279; THP-1 LPS/ATP IL-1B secretion, AlphaLISA, 16 h; active compounds read low; 360,000 tested, 4.7% active; activity change, % at 57.5 µM; in the data active = activity change below about -50%; inconclusive = mostly about -30% to -49%
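Secreted IL-1B measured by AlphaLISA bead assay after 16 h compound exposure of THP-1 cells; compounds (final up to 57.5 uM) added 1 h before LPS (250 ng/mL) and ATP (1.25 mM) stimulation; lower signal means less secretion.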
MCF10A rereplic = inducers of DNA re-replication in MCF 10A breast cells; MCF 10A DNA re-replication, Hoechst nuclear intensity, 48 h; Potency, µM (titrated, usually from 46.1 µM), hits mostly activators; 350,000 tested, 2.9% active; AID 624296; also: nearly all actives have a fitted effect of over 50% in size
ATXN2 expr inh = ATXN2 expression inhibition; HEK-293 ATXN2-luciferase reporter, luminescence, 24 h; Potency, µM (highest dose often 57 µM), usual class: inhibitors; 360,000 tested, 0.72% active; AID 1745845; also: nearly all actives have a fitted effect of over 55% in size
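ATXN2-luciferase reporter cells (luciferase flanked by upstream and downstream ATXN2 gene portions) were treated 24 h at 37 °C with compounds at up to 57 uM. SteadyGlo luminescence gave expression; GF-AFC fluorescence gave viability.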
S2 tox = cell viability loss in ATXN counter-screen. S2 cells (HEK-293 line with an ATXN2-luciferase reporter) viability, CellTiter-Fluor protease fluorescence, 24 h. 400,000 tested, 0.49% active. AID 651635. Potency, µM (doses to about 56.7 µM), most hits filed as cytotoxic; also: nearly all actives have a fitted effect of over 40% in size
PINK1 modulator = PINK1 expression modulation; AID 624263; PINK1 immunofluorescence, high-content cytometry, 24 h; Potency, µM (top dose mostly 76.6 µM), actives largely listed as activators; 410,000 tested, 0.2% active; active = well fitted activation curve with a large enough effect; inconclusive = small, poorly fitted or top-dose-only effect; cell line not stated here; also: nearly all actives have a fitted effect of over 65% in size
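Stable cell line treated 24 h with compounds at 5 concentrations (CCCP controls), then fixed and immunostained for PINK1 plus nuclear and cell stains; PINK1 immunofluorescence quantified by laser-scanning microplate cytometry.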
SW480 rerep = inducers of DNA re-replication in SW480 colon cancer cells; SW480 DNA re-replication, Hoechst DNA content imaging, 48 h; Potency, µM (top dose mostly 46.1 µM), usual class: activators; 340,000 tested, 1.8% active; AID 624297; also: nearly all actives have a fitted effect of over 55% in size
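SW480 cells exposed to compounds for 48 hr at 37 C, 5% CO2, then Hoechst-stained 40 min. Nuclear DNA content imaged by fluorescence scanning (405 nm excitation, 500-530 nm emission); re-replication scored as increased high-intensity nuclei.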
Large screens that a line does not name were inactive. Unless noted, calls follow the shape of the dose curve; as a rule, active = well fitted curve in the direction sought with a large enough effect; inconclusive = small, poorly fitted or top-dose-only effect, or another doubt; inactive = no such curve, though single readings can be large; an effect the other way counts as inactive or inconclusive.

CC1CC(C)(C)Nc2ccc(OC(=O)c3ccco3)cc21 (centres undefined)	IL-1B inflam inh -114, MCF10A rereplic 15µM, ATXN2 expr inh inconclusive, SW480 rerep inconclusive
S=C(Nc1ccc(Cl)cc1)c1nc2ccccc2s1	MCF10A rereplic inconclusive
Cc1ccc2c(=O)cc(C(=O)Nc3sc4c(c3C(=O)NCC3CCCO3)CCCC4)oc2c1C (centres undefined)	none (no result: IL-1B inflam inh, MCF10A rereplic, SW480 rerep)
COc1ccc(-c2nc3ccc(Cl)cn3c2NC2CCCCC2)cc1SC1CCCCC1	IL-1B inflam inh -58, MCF10A rereplic 16µM
COc1ccccc1NC(=O)Cn1cc(C(=O)c2ccco2)c2ccccc21	IL-1B inflam inh -50
N=c1n(CCO)c2ccccc2n1Cc1ccc(Cl)cc1	IL-1B inflam inh -51.7
O=C(c1ccc2c(c1)OCCO2)N(Cc1cccnc1)c1nc2c(F)cc(F)cc2s1	none (no result: IL-1B inflam inh, MCF10A rereplic, ATXN2 expr inh, S2 tox, SW480 rerep)
CC1CC(C)CN(C(=O)COC(=O)c2cc(S(=O)(=O)N3CCOCC3)ccc2F)C1 (centres undefined)	IL-1B inflam inh -87.8, MCF10A rereplic inconclusive
Cc1ccc(OCC(O)CNCc2ccc(F)cc2)cc1 (centres undefined)	IL-1B inflam inh -77.7
O=C1N(c2cccc(Cl)c2)C(c2ccccc2)N2CCCN12 (centres undefined)	none
COc1cc(NC(=S)NCCc2c[nH]c3ccccc23)c(OC)cc1Cl	IL-1B inflam inh -66
Cc1nn(C)cc1CN1CCOc2ccc(C(C)(O)COc3ccccc3)cc2C1 (centres undefined)	none (no result: IL-1B inflam inh, MCF10A rereplic, ATXN2 expr inh, SW480 rerep)
NS(=O)(=O)c1ccccc1	none
CC(C)(C)CC(=O)NCc1cccs1	none
c1ccc(-c2nnsc2-c2ccccc2)cc1	none
Cc1ccc2ncc(C(=O)c3ccc(C)c(C)c3)c(S(=O)(=O)c3ccccc3)c2c1	ATXN2 expr inh inconclusive (no result: IL-1B inflam inh, MCF10A rereplic, SW480 rerep)
CCCn1c(C2CCCN2c2nc(-c3cccc(Br)c3)cs2)nc2ccccc21 (centres undefined)	S2 tox 22.4µM
Cc1cc(NC(=O)CN2CCOCC2)n(-c2ccccc2)n1	none
CC(=O)Nc1ccc(SCC(=O)c2cc(C)n(-c3ccccc3)c2C)cc1	none
CC(=O)Nc1ccc(-c2ccnc3c2CC(C)(C(=O)Nc2ccc(Cl)c(C(F)(F)F)c2)O3)cc1 (centres undefined)	ATXN2 expr inh 20µM, S2 tox 13µM (no result: MCF10A rereplic, SW480 rerep)
CC(=O)c1ccc(NC(=O)c2cnc(N3CCCC3)nc2C)cc1	none (no result: IL-1B inflam inh, MCF10A rereplic, SW480 rerep)
CCOC(=O)C1=C(C)N=c2s/c(=C/c3cccc([N+](=O)[O-])c3O)c(=O)n2C1c1ccc(OC)cc1OC (centres undefined)	MCF10A rereplic inconclusive, S2 tox 13µM, SW480 rerep inconclusive
Cc1cc(C)cc(OCC(=O)NCC2(N3CCOCC3)CCCCC2)c1	none (no result: IL-1B inflam inh, MCF10A rereplic, ATXN2 expr inh, S2 tox, SW480 rerep)
O=[N+]([O-])c1ccc(O)c(/C=N/Nc2nc3ccccc3[nH]2)c1	MCF10A rereplic 8.2µM, ATXN2 expr inh inconclusive, S2 tox inconclusive
O=C(Nc1cc(Cl)cc(Cl)c1)C(c1ccccc1)N1CCCCC1 (centres undefined)	IL-1B inflam inh inconclusive, PINK1 modulator inconclusive
CC(=O)N1CCC2(CC1)CC(=O)c1cc(OCC(=O)N3CCCC3)ccc1O2	none (no result: ATXN2 expr inh)
CC1(C)COC(c2cc([N+](=O)[O-])ccc2Cl)=N1	none
CCOc1ccc(-n2c(SCc3cc(=O)oc4cc(C)ccc34)nnc2-c2cccnc2)cc1	IL-1B inflam inh -54.4
COc1ccc(N)c2c1C(=O)c1ccccc1C2=O	IL-1B inflam inh -85
CN1CCN(c2ccc(NC(=S)NC(=O)c3cccc4c(Cl)cccc34)cc2)CC1	MCF10A rereplic inconclusive, SW480 rerep 20.6µM
Cc1ccc(C(=O)NC(=S)Nc2c(C)ccc3nsnc23)cc1	none
CC#CC[N+](C)(C)CCCCCCCC	none
O=C(CN1Cc2ccccc2OC(c2ccccc2)C1)NCc1cccnc1 (centres undefined)	none (no result: IL-1B inflam inh, MCF10A rereplic, ATXN2 expr inh, SW480 rerep)
N#Cc1sc2nccc(Nc3ccccc3)c2c1N	MCF10A rereplic inconclusive, S2 tox inconclusive, SW480 rerep 23µM
O=C(NCc1ccccc1Cl)NCc1ccccc1Cl	none (no result: ATXN2 expr inh)
Cc1cc(=O)[nH]c2c1c(C)nn2C1CCCCC1	MCF10A rereplic 6.51µM, SW480 rerep 8.2µM
Cc1cccc(Nc2nc(N)c([N+](=O)[O-])c(N3CCN(C)CC3)n2)c1	IL-1B inflam inh inconclusive
O=C(c1cccs1)N1CCN(Cc2cccc([N+](=O)[O-])c2)CC1	IL-1B inflam inh -53.0
CCCC(=O)N1CCN(c2ccc(NC(=O)c3cc4ccccc4o3)cc2)CC1	IL-1B inflam inh -55.8, ATXN2 expr inh inconclusive
CN(C)c1ccc(/C=C/c2c[n+](C)cc3ccccc23)cc1	PINK1 modulator 44.7µM (no result: IL-1B inflam inh, MCF10A rereplic, ATXN2 expr inh, S2 tox, SW480 rerep)
CNCC(=O)NC(CCCN=C(N)N)C(=O)NC(C(=O)NC(Cc1ccc(O)cc1)C(=O)NC(C(=O)NC(Cc1cnc[nH]1)C(=O)N1CCCC1C(=O)NC(C)C(=O)O)C(C)C)C(C)C (centres undefined)	none (no result: IL-1B inflam inh, ATXN2 expr inh, S2 tox, PINK1 modulator)
COc1cccc(S(=O)(=O)N2CCN(c3nc(-c4cccs4)nc4ccccc34)CC2)c1	none (no result: IL-1B inflam inh, MCF10A rereplic, ATXN2 expr inh, S2 tox, SW480 rerep)
Cc1ccc(C)c(-n2cc(-c3ccccc3)nc2SCC(=O)Nc2ccccc2)c1	none (no result: IL-1B inflam inh, MCF10A rereplic, SW480 rerep)
Cc1cc(N(C)Cc2ccccc2)nc2cc(O)ccc12	IL-1B inflam inh -56 (no result: S2 tox)
CC1=CC(C)(C)N=C(Nc2nc(C)c3cc(C)cc(C)c3n2)N1	IL-1B inflam inh -95.1, ATXN2 expr inh inconclusive, S2 tox inconclusive, PINK1 modulator inconclusive
Cc1ccc(-n2nc(C)c(NC(=O)CCl)c2C)cc1C	IL-1B inflam inh -104.2, ATXN2 expr inh inconclusive, SW480 rerep inconclusive (no result: S2 tox)
O=C(CNC1CCCCC1)NN=C(c1ccccc1)c1ccccc1	IL-1B inflam inh -64
Nc1cc(=O)[nH]c(=S)[nH]1	none (no result: IL-1B inflam inh, MCF10A rereplic, ATXN2 expr inh, S2 tox, SW480 rerep)
CC(=O)Nc1sc(/C(C#N)=C/c2ccc(Cl)c(Cl)c2)nc1-c1ccc(C)cc1	MCF10A rereplic 1.8µM, SW480 rerep inconclusive (no result: S2 tox)
O=C(NC(=S)NN1CCCCC1c1cccnc1)c1ccc(Br)cc1 (centres undefined)	IL-1B inflam inh -55

High-throughput results deposited in PubChem BioAssay by National Center for Advancing Translational Sciences (NCATS).
